Sfp inh: qHTS Assay for Inhibitors of Bacillus subtilis Sfp phosphopantetheinyl transferase (PPTase); 4'-phosphopantetheinyl transferase ffp (Bacillus subtilis), Q9F4F7; Biochemical Sfp PPTase activity, qHTS; Potency, µM, hits mostly inhibitors; hit rate 3.5% among 310,000; AID 1490, 2009;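 further: the enzyme is Sfp with the accession as filed and its product quenches rhodamine fluorescence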
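Compounds were incubated with enzyme (final 15 nM) for 15 min at room temperature before substrate addition started the reaction. Fluorescence at 525 nm excitation, 598 nm emission was recorded immediately and after 30 minutes.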
G9a inh: qHTS Assay for Inhibitors of Histone Lysine Methyltransferase G9a | Histone-lysine N-methyltransferase EHMT2 (Homo sapiens), Q96KQ7 | G9a H3K9 monomethylation, AlphaScreen, 2 h | Potency, µM (highest dose often 102 µM), most hits filed as inhibitors | hit rate 8.8% among 350,000 | AID 504332, 2011; further: nearly all actives have a fitted effect of over 75% in size
Target sequence (Q96KQ7 913-1193 limits assumed): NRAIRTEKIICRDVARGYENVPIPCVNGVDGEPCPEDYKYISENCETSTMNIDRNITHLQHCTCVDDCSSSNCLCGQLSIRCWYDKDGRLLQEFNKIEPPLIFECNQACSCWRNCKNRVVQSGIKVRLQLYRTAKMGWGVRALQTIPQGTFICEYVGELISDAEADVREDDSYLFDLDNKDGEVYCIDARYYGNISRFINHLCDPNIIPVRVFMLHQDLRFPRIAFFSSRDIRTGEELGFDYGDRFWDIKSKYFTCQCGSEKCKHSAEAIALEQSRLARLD
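Chemiluminescent proximity detection of H3K9 monomethylation, read after 10 min bead incubation in the dark. Reaction: 20 nM G9a, 500 nM biotin-H3K9 peptide, 20 uM SAM cofactor, 2 h, room temperature, following 15 min enzyme-compound preincubation.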
BAZ2B block: qHTS Assay for Inhibitors of BAZ2B; AlphaScreen BAZ2B-H3K14Ac peptide displacement; Potency, µM (doses to about 114 µM), actives largely listed as inhibitors; hit rate 4.4% among 360,000; further: nearly all actives have a fitted effect of over 60% in size
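Compounds, titrated to a top concentration of 110 uM, were incubated 30 min at room temperature with preformed BAZ2B/acetyl-K14 H3 peptide complex (50 nM each). Proximity signal was measured by AlphaScreen after 20 min with beads.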
L3MBTL1 inh: qHTS Assay for the Inhibitors of L3MBTL1 | Lethal(3)malignant brain tumor-like protein 1 (Homo sapiens), Q9Y468 | AlphaScreen L3MBTL1–H3K9me1 peptide binding | Potency, µM (highest dose often 57.1 µM), usual class: inhibitors | hit rate 0.66% among 230,000 | AID 485360, 2010; further: nearly all actives have a fitted effect of over 60% in size
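Read-out is AlphaScreen signal from streptavidin donor and nickel chelate acceptor beads (10 ug/mL final each) bridging L3MBTL1 (50 nM) and biotinylated K9-monomethylated H3(1-15) peptide (75 nM), after 30 min compound exposure at room temperature.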
HP1b chromo inh: HTS for Inhibitors of HP1-beta Chromodomain Interactions with Methylated Histone Tails; Chromobox protein homolog 1 (Homo sapiens), P83916; AlphaScreen HP1-beta / biotin-H3K9me3 peptide binding; hit rate 0.56% among 390,000; Potency, µM (top dose mostly 114 µM), usual class: inhibitors; further: nearly all actives have a fitted effect of over 70% in size
Target sequence (P83916 whole entry, looked up): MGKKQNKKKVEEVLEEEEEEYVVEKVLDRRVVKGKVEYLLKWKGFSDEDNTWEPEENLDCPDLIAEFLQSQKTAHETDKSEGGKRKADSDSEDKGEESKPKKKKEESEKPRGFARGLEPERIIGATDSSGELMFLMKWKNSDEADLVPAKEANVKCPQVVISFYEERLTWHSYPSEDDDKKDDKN
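HP1-beta protein (50 nM final) preincubated 30 min at room temperature with biotinylated H3(1-18)K9me3 peptide (50 nM) in PBS pH 7.4, 0.01% Tween-20, then compound added for 30 min. AlphaScreen streptavidin donor/nickel chelate acceptor beads (10 ug/mL final), 30 min dark, luminescence read.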
JMJD2A Tudor: qHTS Assay for Inhibitors of JMJD2A-Tudor Domain; Potency, µM (titrated, usually from 114 µM), most hits filed as inhibitors; hit rate 4.4% among 390,000; AID 504339, 2011; AlphaScreen JMJD2A-Tudor / H3K4me3 peptide binding; Lysine-specific demethylase 4A (Homo sapiens), O75164; further: nearly all actives have a fitted effect of over 50% in size
Numbers stand for hits; 0 = inactive; ? = inconclusive; - = no result given; ! = a repeat was not active; [ ] = dose if it differs, or a comment. In the library only some 12% were active in any assay of this set; here they are far more common. The call rests on the fitted dose curve; in most records, active means well fitted curve in the direction sought with a large enough effect; inconclusive means small, poorly fitted or top-dose-only effect, or another doubt; inactive means no such curve, though single readings can be large; an effect the other way counts as inactive or inconclusive.

SMILES	Sfp inh	G9a inh	BAZ2B block	L3MBTL1 inh	HP1b chromo inh	JMJD2A Tudor
N#CC1(C(N)=O)OC12CCS(=O)(=O)c1ccccc12 (stereo not drawn)	-	-	-	-	0	0
CCC(=O)Nc1cccc(C2=NOC3(C2)C[C@@H](C(N)=O)N(C(=O)c2cc([N+](=O)[O-])cc([N+](=O)[O-])c2)C3)c1 (stereo partly drawn)	0	0	0	-	0	0
Cc1ccc(OCc2cc(C(=O)N3CC4C[C@@H]5CC3C[C@H](C4)C5)no2)cc1C	0	0	0	-	0	0
O=C(CCc1ccccc1)NN1C(=O)C2C3C=CC(O3)C2C1=O (stereo not drawn)	10µM	10µM	0	0	0	0
CCC(CC)C(=O)NCCCN1CCOCC1	0	0	0	0	0	0
Cc1cc(C)c2sc(NC(=O)c3ccc(N4C(=O)CCC4=O)cc3)nc2c1	0	0	0	0	0	0
CC(C)(C)c1ccc(Cn2nnc3c(=O)[nH]c(C4CCN(C(=O)c5ccco5)CC4)nc32)cc1	0	?	?	-	0	79.4µM
C=CCN1C(=O)CSc2ccc(C(=O)NCc3ccco3)cc21	0	40µM	0	0	0	0
Cc1cc(NC(=O)CSc2sc3c(O)cc(=O)[nH]c3c2C#N)ccc1Br	?	35µM	79µM	-	0	0
O=c1c(-c2cc(F)cc(F)c2)nc2cnc(N3CCOCC3)nc2n1C1CC1	0	0[12.7 µM]	-	-	-	-
COc1ccc(NC(=O)Nc2cccs2)cn1	56.2µM	35.5µM	0	-	0	0
O=C1CN(C(=O)COC(=O)/C=C/c2ccc(OC(F)F)cc2)c2ccccc2N1	0	0	0	0	0	0
NC(=O)c1cc(-c2csc(-c3cccnc3)n2)ccc1O	?	32µM	0	-	0	0
O=C(/C(N=Nc1cccc([N+](=O)[O-])c1)=C(/O)c1ccc(Br)cc1)C(F)(F)F	0	40µM	25µM	0	-	-
CCn1c(CC(=O)Nc2ccccc2OC)nnc1SCC(=O)Nc1ccccc1F	0	0	0	0	0	0
CN[C@@H](CCCN=C(N)N)C(=O)N[C@@H](CCCCN)C(=O)N1CCC[C@H]1C(=O)N[C@@H](Cc1c[nH]c2ccccc12)C(=O)N[C@H](C(=O)N[C@H](CC(C)C)C(=O)O)C(C)(C)C	0	-	-	-	-	-
CCOc1ccc(NC(=O)N2CCC(N3CCCCC3)CC2)cc1	-	0	0	-	0	0
CCOC(=O)c1[nH]c(C)c(/C(O)=C2\C(=O)C(=O)N(CCN(C)C)C2c2ccco2)c1C (stereo not drawn)	0	0[12.7 µM]	0	-	0	?
COc1ccc(C2(CNC(=O)c3cccc([N+](=O)[O-])c3)CCOCC2)cc1	0	0	0	0	0	0
CCC(c1n[nH]c(=S)n1-c1ccccc1)N(C)C (stereo not drawn)	0	8.9µM	0	0	0	32µM
CC(=O)N1CCc2cc(C(=O)CN3CCCN(Cc4ccc(F)cc4)C3)ccc21	0	44.7µM	0	-	-	-
Cc1sc(NC(=S)NC(=O)c2ccccc2)c(C#N)c1C	-	-	-	-	0	0
CN(C)C(=O)CSc1nnc2sc3ccccc3n12	0	0	0	0	0	0
CCOCCCN(C)C1CCN(C(=O)c2oc3ccccc3c2NC(=O)COc2ccc(F)cc2)CC1	0	-	0	-	0	0
CCOC(=O)CSc1c(-c2ccc(Cl)cc2)[nH]c2ccccc12	0	0	0	0	0	22µM
SMILES	Sfp inh	G9a inh	BAZ2B block	L3MBTL1 inh	HP1b chromo inh	JMJD2A Tudor
O=C(N/N=C/C=C/c1ccco1)C(O)c1ccccc1 (stereo not drawn)	-	-	-	-	0	56.2µM
Cc1c(NC(=O)c2cccs2)cccc1-c1nc2cc(Cl)ccc2o1	-	0	0	-	0	0
CS(=O)(=O)c1ccccc1C(=O)NC1CCCc2ccccc21 (stereo not drawn)	0	0[0.0925 µM]	0	0	0	0
O=C(CNc1ccc2ccccc2c1)N/N=C/c1ccc([N+](=O)[O-])o1	0	2.51µM	0	0	0	0
O=C(Nc1ccccc1C(=O)O)c1ncn[nH]1	45µM	10µM	?	0	0	0
COc1cc(C2C(C(=O)c3ccc(C)o3)=C(O)C(=O)N2CCCn2ccnc2)cc(OC)c1OC (stereo not drawn)	0	-	?	-	0	0
Oc1ccccc1C=NN=Cc1c(O)ccc2ccccc12	-	-	-	-	0	0
O=C(c1ccccc1)c1ccc(OCC(O)CNC2CCCc3ccccc32)cc1 (stereo not drawn)	0	10µM	50.1µM	0	?	10µM
Cc1ccsc1/C=N/Nc1cccc(C(=O)O)c1	0	45µM	0	-	0	0
CC1Oc2ccccc2OC1(O)c1ccccn1 (stereo not drawn)	0	20µM	0	0	0	50.1µM
C[C@@H]1O[C@H](O[C@@H]2C(O)[C@H](O)[C@@H](CO)O[C@H]2Oc2cc(O)c3c(=O)cc(-c4ccc(O)cc4)oc3c2)[C@H](O)[C@H](O)[C@H]1O (stereo partly drawn)	0	-	-	-	-	-
Cc1cc2c(s1)c1cnn(Cc3cccc(C)c3F)c(=O)c1n2C	-	-	-	-	-	0
CN1CCN(C(=O)c2ccc(C(F)(F)F)cc2)CC1	0	?	?	0[11.4 µM]	0	0
Clc1ccc(Cn2nnc3ccccc32)cc1	0	0	0	0	0	0
COc1cccc(CC(=O)Nc2ccc3c(c2)OC2(CCCC2)O3)c1	-	0[12.7 µM]	?	0	0	?
CCCC1CC(=O)OC1(C)C(=O)CSc1n[nH]c(-c2ccccc2)n1 (stereo not drawn)	?	11µM	0	-	-	-
Cc1ccc(C(=O)N/C(=C\c2ccc(-c3ccccc3[N+](=O)[O-])o2)C(=O)NCCN(C)C)cc1	39.8µM	-	0	0	?	56.2µM
O=C(c1ccc2c(c1)N(Cc1ccc(F)cc1)C(=O)c1ccccc1S2(=O)=O)N1CCCCC1	-	0	0	-	0	0
NNS(=O)(=O)c1ccc(N2CCCC2=O)c([N+](=O)[O-])c1	?	10µM	0	0	0	25µM
COc1ccccc1C(=O)C1Nc2ccccc2-c2nnc(SC)nc2O1 (stereo not drawn)	0	7.08µM	0	0	0	0
COc1ccc(-c2c(C)nn(Cc3ccccc3)c2N)cc1	0	45µM	0	0	0	0
CCn1c(SCC(=O)c2ccccc2)nnc1-c1cccc(Cl)c1	-	0	0	-	0	0
COC(=O)N1C(=O)[C@](CC(C)C)(c2ccccc2)N1C(=O)OC	0	79µM	0	0	0	0

High-throughput results as filed in PubChem.
